The source of these data is PubChem BioAssay (NCATS).

Test [1] concerns the target Estrogen receptor (Homo sapiens) (UniProt P03372). In words: qHTS assay for small molecule agonists of estrogen receptor alpha signaling (AID 588514).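 Also: 0% = vehicle only and 100% = reference agonist; nearly all actives have a fitted effect of over 70% in size.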 The procedure, abridged:
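EC50 and efficacy came from Hill fits of beta-lactamase reporter signal (CCF4 dye, 2 h at room temperature) scaled between DMSO and 20 nM 17-beta-estradiol. Agonist mode: HEK293 ER-alpha-UAS-bla cells in charcoal/dextran-stripped serum medium, 18 h compound exposure at 37 C.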

Test [2] addresses Glucocorticoid receptor (Homo sapiens) (UniProt P04150). In words: qHTS assay for small molecule agonists of glucocorticoid receptor signaling (AID 588532; active = well fitted curve in the direction sought with a large enough effect in the signal ratio, with a control signal flat; inconclusive = small, poorly fitted or top-dose-only effect, or a change in a side signal; inactive = no such curve, though single readings can be large or run the other way; the % refers to the signal ratio;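 also: 100% = dexamethasone at 0.1 µM and 0% = DMSO only wells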). Conditions: HeLa MMTV-bla, beta-lactamase ratio, agonist, 18 h; stronger effect = higher value; percent of dexamethasone control, DMSO zero. In a few lines: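 Cells were plated and rested 3-5 h at 37 C, compounds were added in titration and incubated 18 h, then CCF4 substrate was loaded for 2 h at RT before reading blue/green fluorescence. EC50 came from Hill-equation fitting.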

Test [3] concerns the target Vitamin D3 receptor (Homo sapiens) (UniProt P11473). Description: qHTS assay for small molecule antagonists of vitamin D receptor signaling (AID 588541). Also: potency is read from the fitted curve at half-maximal effect. The procedure, abridged: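 VDR-UAS-bla HEK293T cells in 2% charcoal-stripped FBS were stimulated with 1-alpha,25-dihydroxyvitamin D3 (3 nM final) plus compound for 16 h at 37 C. The beta-lactamase CCF4 readout was normalized to 50 nM agonist and DMSO, and Hill fits gave IC50.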

The target is the same in test [4]. In words: qHTS assay for small molecule agonists of vitamin D receptor signaling (AID 588543).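 Also: 0% = DMSO basal and 100% = reference agonist control.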 In a few lines: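 qHTS in agonist mode: compound titrations stimulate a VDR-driven β-lactamase reporter in HEK293T cells over 16 h at 37 °C. Response normalized to 50 nM 1α,25-dihydroxyvitamin D3 = 100%, DMSO = 0%; Hill fitting gives EC50 and maximal response.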
Test [5] addresses Thyroid hormone receptor beta (Homo sapiens) (UniProt P10828). In words: qHTS assay for small molecule agonists of thyroid hormone receptor beta signaling (AID 588545). In a few lines:
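HEK 293 TR-UAS-bla; agonist mode; 18 hrs, 37 C; CCF4, ex 405/em 460 and 530 nm; norm. T3 10 nM = 100%, DMSO = 0%; Hill fit → EC50, efficacy.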

Test [6] in a line: qHTS assay for small molecule antagonists of retinoid X receptor alpha signaling (AID 588546).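 Also: cells stimulated with 9-cis-retinoic acid as agonist; % is scaled to controls: 0 for no effect and ±100 for the full control effect.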 Conditions: HEK293T RXRa-UAS-bla, beta-lactamase ratio, antagonist mode; measured here: W530 green channel, cytotoxicity proxy. The procedure, abridged:
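Beta-lactamase reporter inhibition, read as CCF4 fluorescence ratio (ex 405, em 460/530 nm) after 2 h at RT. HEK293T UAS-bla cells, 2500/well, were stimulated with 9-cis-RA at 500 or 100 nM final alongside test compound for 18 h at 37 C.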

For test [7], the target named is Bile acid receptor (Homo sapiens) (UniProt Q96RI1). In words: qHTS assay for small molecule antagonists of farnesoid X receptor signaling (AID 588526). Also: % is scaled to controls: 0 for no effect and ±100 for the full control effect. In a few lines:
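Antagonist mode: titrated compounds tested against chenodeoxycholic acid stimulation (normalized to 50 uM CDCA and DMSO) in GeneBLAzer HEK293T cells for 16 h. Beta-lactamase read by CCF4 fluorescence; IC50 from Hill fits.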

Test [8] has the same target. In words: qHTS assay for small molecule agonists of farnesoid X receptor signaling (AID 588527).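 Also: series mostly up to about 77 µM; 0% = vehicle basal and 100% = reference agonist.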 Conditions: HEK293T FXR-UAS-bla, beta-lactamase ratio, 16 h; stronger effect = higher value. In a few lines:
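Agonist-mode beta-lactamase reporter in GeneBLAzer FXR-UAS-bla HEK293T cells, titration up to 92 uM, 16 h exposure at 37 C, CCF4 fluorescence. Response scaled to DMSO (0%) and 100 uM chenodeoxycholic acid (100%), then Hill-fitted for EC50 and efficacy.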

In test [9] the target is Peroxisome proliferator-activated receptor delta (Homo sapiens) (UniProt Q03181). In words: qHTS assay for small molecule agonists of peroxisome proliferator-activated receptor delta signaling (AID 588534).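 Also: 0% = DMSO basal wells and 100% = positive control agonist at 10 µM.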 The procedure, abridged: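 Agonist-mode beta-lactamase reporter readout (CCF4 dye, 2 h at RT) after 18 h at 37 °C exposure to a titration; Hill-equation fitting gave EC50 and maximal response.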

In test [10] the target is Estrogen receptor (Homo sapiens) (UniProt P03372). Description: qHTS assay for small molecule antagonists of estrogen receptor alpha signaling (AID 588513; active = well fitted curve in the direction sought with a large enough effect in the signal ratio, with a control signal flat, not every such curve was filed as active; inconclusive = small, poorly fitted or top-dose-only effect, or effect the other way, or a change in a side signal; inactive = no such curve, though single readings can be large or run the other way; the % refers to the signal ratio; also: potency is read from the fitted curve at half-maximal effect). In a few lines: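 Cells were plated at 5000/well and incubated 4 h at 37 C. Compounds were added as 1:2 dilution series, duplicates. 17-beta-estradiol (0.5nM final) was added for 18 h before CCF4 detection.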
A short description of test [11]: qHTS assay for small molecule antagonists of peroxisome proliferator-activated receptor delta signaling (AID 588535; active = well fitted inhibition curve with a large enough effect in the signal ratio, with a control signal flat, not every such curve was filed as active; inconclusive = small, poorly fitted or top-dose-only effect, or effect the other way, or a change in a side signal; inactive = no such curve, though single readings can be large or run the other way; the % refers to the signal ratio; also: potency is read from the fitted curve at half-maximal effect;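 as to max response: cells co-treated with a PPAR-delta agonist as stimulator during compound exposure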). Conditions: HEK293T PPARd-UAS-bla, beta-lactamase FRET ratio, 18 h; 460 nm channel. The procedure, abridged: (§1)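 Fluorescence from CCF4-loaded GeneBLAzer PPAR-delta-UAS-bla HEK293T cells (2 hrs RT loading) quantified reporter inhibition after an 18 hr, 37 C compound exposure across a titration.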

The target of test [12] is Peroxisome proliferator-activated receptor delta (Homo sapiens) (UniProt Q03181). The test is described as above. The procedure, abridged:
as §1

In test [13] the target is Peroxisome proliferator-activated receptor gamma (Homo sapiens) (UniProt P37231). In words: qHTS assay for small molecule agonists of peroxisome proliferator-activated receptor gamma signaling (AID 588536; active = well fitted curve in the direction sought with a large enough effect in the signal ratio, with a control signal flat, not every such curve was filed as active; inconclusive = small, poorly fitted or top-dose-only effect, or effect the other way, or a change in a side signal; inactive = no such curve, though single readings can be large or run the other way; the % refers to the signal ratio;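 also: 0% = DMSO basal wells and 100% = rosiglitazone at 2 µM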). In a few lines: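 This is an agonist-mode beta-lactamase reporter assay in HEK293 PPAR-gamma-UAS-bla cells with 1% charcoal/dextran FBS. Compound titrations ran 16 h at 37 C before CCF4 detection. EC50 and efficacy are Hill fits scaled to 2 uM rosiglitazone (100%) and DMSO basal.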

Test [14] has the same target. Description: qHTS assay for small molecule antagonists of peroxisome proliferator-activated receptor gamma signaling (AID 588537; active = well fitted inhibition curve with a large enough effect in the signal ratio, with a control signal flat, not every such curve was filed as active; inconclusive = small, poorly fitted or top-dose-only effect, or effect the other way, or a change in a side signal; the % refers to the signal ratio;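 also: reporter cells co-stimulated with 50 nM rosiglitazone agonist during compound treatment; % of control where 0% means no effect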). In a few lines: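 Fluorescence at 460 and 530 nm (405 nm excitation) reported beta-lactamase cleavage of CCF4 after 2 h room-temperature loading. HEK293 reporter cells in 1% charcoal/dextran-treated FBS had received compound and rosiglitazone for 16 h.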

A short description of test [15]: qHTS assay for small molecule agonists of retinoid X receptor alpha signaling (AID 588544).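 As to activation: 0% = DMSO basal wells and 100% = reference agonist.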 Conditions: HEK293T RXRa-UAS-bla, beta-lactamase reporter, 18 h; 530 nm emission.
Test [16] has as its target Retinoic acid receptor RXR-alpha (Homo sapiens) (UniProt P19793). Described as above.
The target of test [17] is Androgen receptor (Homo sapiens) (UniProt P10275). In words: qHTS assay for small molecule agonists of androgen receptor signaling (AID 588515; active = well fitted curve in the direction sought with a large enough effect in the signal ratio, with a control signal flat; inconclusive = small, poorly fitted or top-dose-only effect, or effect the other way, or a change in a side signal; inactive = no such curve, though single readings can be large or run the other way; the % refers to the signal ratio; also: % is scaled to controls: 0 for no effect and ±100 for the full control effect). Conditions: AR-UAS-bla HEK293, beta-lactamase ratio, agonist 16 h; stronger effect = higher value. The procedure, abridged:
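Stimulation of an AR-responsive β-lactamase reporter in GripTite HEK293 cells was measured after 16 h compound exposure at 37 °C, via CCF4 fluorescence after 2 h RT. EC50 from Hill fits, normalized to R1881 at 30 nM.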

Test [18] has the same target. Description: qHTS assay for small molecule antagonists of androgen receptor signaling (AID 588516; active = well fitted curve in the direction sought with a large enough effect in the signal ratio, with a control signal flat, not every such curve was filed as active; inconclusive = small, poorly fitted or top-dose-only effect, or effect the other way, or a change in a side signal; inactive = no such curve, though single readings can be large or run the other way; the % refers to the signal ratio; also: potency is read from the fitted curve at half-maximal effect). In a few lines: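 Antagonist-mode qHTS: inhibition of R1881 (10 nM)-driven beta-lactamase expression in GripTite HEK 293 cells is measured after 16 h; values are Hill-derived IC50s normalized between R1881 and DMSO wells.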

SMILES strings stand for the structures. Values joined by “and” are separate entries in the source; they are usually repeats but may differ in a detail not shown here. Equal values may be shown once. Active and inactive are the calls of the source. Unless noted, calls follow the shape of the full dose curve.

Sequence of Vitamin D3 receptor (Homo sapiens) (P11473 whole entry, looked up): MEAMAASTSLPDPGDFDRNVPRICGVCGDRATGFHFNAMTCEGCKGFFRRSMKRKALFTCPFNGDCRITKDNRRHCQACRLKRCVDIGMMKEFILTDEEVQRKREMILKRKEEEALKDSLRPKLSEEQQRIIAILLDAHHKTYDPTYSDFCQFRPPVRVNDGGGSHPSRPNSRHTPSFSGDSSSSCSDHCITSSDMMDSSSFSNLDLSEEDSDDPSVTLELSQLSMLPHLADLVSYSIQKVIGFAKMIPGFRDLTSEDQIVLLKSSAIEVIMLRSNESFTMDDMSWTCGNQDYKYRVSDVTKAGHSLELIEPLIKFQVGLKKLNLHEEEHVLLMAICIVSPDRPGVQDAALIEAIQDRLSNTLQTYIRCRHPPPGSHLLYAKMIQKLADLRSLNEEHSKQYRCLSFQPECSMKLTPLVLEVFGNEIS
Sequence of Glucocorticoid receptor (Homo sapiens) (P04150 whole entry, looked up): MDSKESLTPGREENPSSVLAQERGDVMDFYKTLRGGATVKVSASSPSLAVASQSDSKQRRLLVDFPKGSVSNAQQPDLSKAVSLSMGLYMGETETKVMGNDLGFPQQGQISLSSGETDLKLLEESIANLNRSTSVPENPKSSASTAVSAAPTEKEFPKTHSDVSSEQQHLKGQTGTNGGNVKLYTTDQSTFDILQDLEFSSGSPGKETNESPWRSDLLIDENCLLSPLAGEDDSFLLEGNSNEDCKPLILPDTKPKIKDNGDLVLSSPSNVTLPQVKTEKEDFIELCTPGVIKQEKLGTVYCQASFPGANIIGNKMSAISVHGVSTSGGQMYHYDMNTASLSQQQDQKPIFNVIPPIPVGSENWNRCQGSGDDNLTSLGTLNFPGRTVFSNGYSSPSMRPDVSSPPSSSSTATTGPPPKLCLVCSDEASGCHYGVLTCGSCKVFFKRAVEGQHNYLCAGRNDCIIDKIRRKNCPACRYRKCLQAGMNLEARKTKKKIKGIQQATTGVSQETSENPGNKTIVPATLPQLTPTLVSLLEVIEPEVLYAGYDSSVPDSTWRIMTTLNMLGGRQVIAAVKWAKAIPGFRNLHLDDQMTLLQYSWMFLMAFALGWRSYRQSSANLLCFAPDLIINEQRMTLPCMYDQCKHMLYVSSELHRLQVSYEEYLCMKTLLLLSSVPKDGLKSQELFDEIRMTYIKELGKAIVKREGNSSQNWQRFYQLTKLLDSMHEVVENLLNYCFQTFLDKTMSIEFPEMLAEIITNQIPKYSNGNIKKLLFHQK
Sequence of Retinoic acid receptor RXR-alpha (Homo sapiens) (P19793 whole entry, looked up): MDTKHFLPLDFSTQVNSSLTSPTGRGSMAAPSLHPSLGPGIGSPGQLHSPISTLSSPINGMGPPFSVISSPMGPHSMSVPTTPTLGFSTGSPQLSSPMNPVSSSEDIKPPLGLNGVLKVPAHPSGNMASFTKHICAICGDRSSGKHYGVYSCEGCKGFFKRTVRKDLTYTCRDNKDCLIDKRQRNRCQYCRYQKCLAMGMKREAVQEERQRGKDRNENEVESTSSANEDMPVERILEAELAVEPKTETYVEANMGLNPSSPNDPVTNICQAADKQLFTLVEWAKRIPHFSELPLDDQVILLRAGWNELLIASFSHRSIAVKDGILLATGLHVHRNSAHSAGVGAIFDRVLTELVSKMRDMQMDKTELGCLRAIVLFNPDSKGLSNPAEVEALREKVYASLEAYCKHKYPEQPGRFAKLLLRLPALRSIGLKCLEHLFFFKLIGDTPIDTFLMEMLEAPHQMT
Sequence of Androgen receptor (Homo sapiens) (P10275 whole entry, looked up): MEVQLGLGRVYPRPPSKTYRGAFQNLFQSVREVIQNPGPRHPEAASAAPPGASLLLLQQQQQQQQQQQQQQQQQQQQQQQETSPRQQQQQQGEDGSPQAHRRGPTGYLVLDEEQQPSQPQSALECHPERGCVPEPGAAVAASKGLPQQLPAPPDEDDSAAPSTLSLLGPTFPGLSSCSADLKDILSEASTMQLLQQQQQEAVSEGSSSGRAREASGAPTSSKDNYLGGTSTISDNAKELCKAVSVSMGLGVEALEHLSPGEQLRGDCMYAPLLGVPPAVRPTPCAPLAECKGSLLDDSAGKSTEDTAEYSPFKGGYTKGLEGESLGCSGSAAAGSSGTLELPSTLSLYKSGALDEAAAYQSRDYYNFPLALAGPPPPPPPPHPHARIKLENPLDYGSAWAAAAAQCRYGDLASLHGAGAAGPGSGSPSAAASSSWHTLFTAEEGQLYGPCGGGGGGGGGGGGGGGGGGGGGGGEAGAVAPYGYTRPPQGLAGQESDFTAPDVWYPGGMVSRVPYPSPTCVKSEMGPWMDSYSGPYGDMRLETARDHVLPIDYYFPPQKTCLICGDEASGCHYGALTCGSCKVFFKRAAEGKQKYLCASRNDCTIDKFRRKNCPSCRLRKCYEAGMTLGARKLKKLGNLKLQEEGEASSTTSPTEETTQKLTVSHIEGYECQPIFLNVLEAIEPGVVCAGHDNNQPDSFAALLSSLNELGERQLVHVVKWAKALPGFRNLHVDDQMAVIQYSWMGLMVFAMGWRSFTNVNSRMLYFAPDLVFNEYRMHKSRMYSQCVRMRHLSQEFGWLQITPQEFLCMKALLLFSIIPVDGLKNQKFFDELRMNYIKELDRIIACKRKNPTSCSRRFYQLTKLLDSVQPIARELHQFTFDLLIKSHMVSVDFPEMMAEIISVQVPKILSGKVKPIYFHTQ
Sequence of Bile acid receptor (Homo sapiens) (Q96RI1 whole entry, looked up): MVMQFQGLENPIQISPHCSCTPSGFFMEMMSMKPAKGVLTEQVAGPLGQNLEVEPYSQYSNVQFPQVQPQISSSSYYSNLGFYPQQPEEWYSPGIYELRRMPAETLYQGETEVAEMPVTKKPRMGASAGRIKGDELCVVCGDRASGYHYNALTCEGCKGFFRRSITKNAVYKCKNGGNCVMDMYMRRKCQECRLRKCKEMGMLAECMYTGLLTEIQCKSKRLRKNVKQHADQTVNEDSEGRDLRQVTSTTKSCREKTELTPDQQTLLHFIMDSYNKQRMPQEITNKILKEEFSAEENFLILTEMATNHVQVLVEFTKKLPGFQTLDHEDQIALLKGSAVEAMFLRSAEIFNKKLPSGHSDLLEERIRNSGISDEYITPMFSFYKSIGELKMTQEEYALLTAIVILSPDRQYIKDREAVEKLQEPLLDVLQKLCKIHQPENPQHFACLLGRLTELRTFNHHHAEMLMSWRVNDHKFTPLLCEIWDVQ
Sequence of Thyroid hormone receptor beta (Homo sapiens) (P10828 whole entry, looked up): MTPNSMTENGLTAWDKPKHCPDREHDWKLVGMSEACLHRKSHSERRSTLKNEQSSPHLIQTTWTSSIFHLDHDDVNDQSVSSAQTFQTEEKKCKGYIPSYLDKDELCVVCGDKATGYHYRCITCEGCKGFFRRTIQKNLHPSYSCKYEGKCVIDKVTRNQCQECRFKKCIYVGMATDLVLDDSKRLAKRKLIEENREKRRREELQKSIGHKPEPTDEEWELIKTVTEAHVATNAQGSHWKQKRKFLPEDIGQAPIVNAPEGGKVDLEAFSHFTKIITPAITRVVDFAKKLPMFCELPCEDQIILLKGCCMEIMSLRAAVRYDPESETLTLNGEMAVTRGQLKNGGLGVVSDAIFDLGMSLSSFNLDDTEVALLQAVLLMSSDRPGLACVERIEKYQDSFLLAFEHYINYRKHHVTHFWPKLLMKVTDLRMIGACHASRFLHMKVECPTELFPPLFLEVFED
Sequence of Estrogen receptor (Homo sapiens) (P03372 whole entry, looked up): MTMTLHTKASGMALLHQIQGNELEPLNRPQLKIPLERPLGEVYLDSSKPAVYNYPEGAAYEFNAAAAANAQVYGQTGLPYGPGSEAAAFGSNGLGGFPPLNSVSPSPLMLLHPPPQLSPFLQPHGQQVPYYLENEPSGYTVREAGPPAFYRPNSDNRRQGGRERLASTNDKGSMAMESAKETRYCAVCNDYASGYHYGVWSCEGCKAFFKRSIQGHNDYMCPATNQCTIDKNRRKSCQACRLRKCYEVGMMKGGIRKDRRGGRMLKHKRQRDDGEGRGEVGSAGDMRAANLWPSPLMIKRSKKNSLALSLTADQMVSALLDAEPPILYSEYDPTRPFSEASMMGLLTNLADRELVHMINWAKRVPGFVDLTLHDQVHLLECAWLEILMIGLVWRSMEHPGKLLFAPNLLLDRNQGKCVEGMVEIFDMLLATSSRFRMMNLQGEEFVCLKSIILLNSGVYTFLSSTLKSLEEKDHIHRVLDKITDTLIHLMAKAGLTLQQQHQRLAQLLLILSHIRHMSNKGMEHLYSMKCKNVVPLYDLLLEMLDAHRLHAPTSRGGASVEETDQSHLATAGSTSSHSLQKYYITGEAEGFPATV
Sequence of Peroxisome proliferator-activated receptor gamma (Homo sapiens) (P37231 whole entry, looked up): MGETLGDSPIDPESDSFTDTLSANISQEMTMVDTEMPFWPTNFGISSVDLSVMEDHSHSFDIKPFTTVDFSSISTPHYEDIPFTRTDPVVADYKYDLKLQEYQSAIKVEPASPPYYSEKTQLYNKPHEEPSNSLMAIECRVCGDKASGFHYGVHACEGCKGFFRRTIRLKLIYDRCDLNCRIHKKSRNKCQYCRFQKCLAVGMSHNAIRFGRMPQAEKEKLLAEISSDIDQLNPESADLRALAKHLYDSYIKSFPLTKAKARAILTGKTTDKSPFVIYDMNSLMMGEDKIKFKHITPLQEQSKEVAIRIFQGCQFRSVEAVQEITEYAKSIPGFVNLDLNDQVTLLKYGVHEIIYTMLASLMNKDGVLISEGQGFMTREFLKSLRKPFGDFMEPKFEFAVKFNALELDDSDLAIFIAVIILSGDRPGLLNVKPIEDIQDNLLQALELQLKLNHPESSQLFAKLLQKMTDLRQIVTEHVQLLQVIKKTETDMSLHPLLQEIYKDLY

For `CC(C)Oc1cccc(NC(=O)c2ccccc2C(F)(F)F)c1`, the compound was classed as inactive in test [1], in test [4] and in test [5]. Besides, in [2], the activation was -4.03% (inactive). In addition, the Potency entry in test [3] was “inactive”. In addition, the max response in test [6] came out at 0.398%.
Turning to `COc1nn(CSP(=S)(OC)OC)c(=O)s1`, the call in test [1], in test [7], in [9], in test [4] and in test [5] was inactive. Further, the activation in test [8] is 3.32% (inactive); in test [2] it was 12.2% (inactive). Besides, the Potency result in test [3] was “inactive”.
Consider `COCCOCCO`, for which the Potency entry in test [10], in test [12], in test [14], in test [3] and in [16] was “inactive” throughout. For the same compound, the result in [1], in test [13], in test [4] and in test [5] was inactive. The max response is -0.0574% in test [11]; 0.722% in test [15]; 3.81% and -4.43% in test [6].
Take `O=C(O)COc1ccccc1`: the Potency entry in test [10], in [12] and in [3] was “inactive” throughout. Moreover, the call in test [1], in [9], in test [13], in [4] and in test [5] was inactive. Besides, the activation in test [2] was -4.12% (inactive). In addition, the max response in test [11] was 43.8%; in [6], 0.163%.
Turning to `Nc1ccc(Cl)cc1N`, the activation is -2.06% (inactive) in test [17]; 0.723% (inactive) in test [8]; 0.0302% (inactive) and -3.42% (inactive) in test [2]. Further, the Potency entry in test [18], in [3] and in test [16] was “inactive” throughout. Also, the call in test [7], in [13], in test [4] and in [5] was inactive. Moreover, the max response was 13.9% in [15]; 11.5% and -1.67% in test [6].
Regarding `CC(=O)[O][Hg][c]1ccccc1`, the Potency in [10] was 2240 nM [inconclusive] (active); in [18], 2240 nM (active); in test [12] it was 2820 nM (active); in [3], 1.58 µM (active) and 2.51 µM (active). Further, the activation in [2] was 23.7% (inactive). Besides, in [11], the max response is -98.8%.
Consider `O=C(O)C(Cl)Cl`, for which the Potency result in test [10], in [12], in test [14] and in test [16] was “inactive” throughout. Further, the compound was called inactive in test [1], in test [9], in test [13] and in test [5]. For the same compound, in test [2], the activation is -0.327% (inactive). The max response is -4.92% in test [11]; -16% and 3.52% in test [15]; -11.2% and -3.76% in test [6].
As to `CC(C)(c1ccc(O)cc1)c1ccc(O)cc1`, the activation in test [17] was -6.96% (inactive). The Potency result in [14] and in test [16] was “inactive” in each case. The max response in test [15] is 0.616% and 8.18%.
For the compound `COC(C)(C)CCCC(C)C/C=C/C(C)=C/C(=O)OC(C)C` (stereo not drawn), the activation in test [17] is -13.7% (inactive) and -1.74% (inactive). The Potency entry in test [18] and in test [16] was “inactive” each time. Besides, the call in test [13] and in test [5] was inactive. For the same compound, the max response in [15] is 13.2%; in test [6], 2.28% and 4.86%.
Consider `CCCN(CCC)c1c([N+](=O)[O-])cc(S(N)(=O)=O)cc1[N+](=O)[O-]`, for which the result in test [1], in test [7] and in [4] was inactive. The figures for the activation in [8] and in test [2] were -1% (inactive) and -3.33% (inactive), respectively. The max response in [11] was 53.5%; in test [15] it was -0.936%; in [6], -18.5%. Further, the Potency result in [12] and in test [16] was “inactive” each time.
